Data: PubChem BioAssay (Tox21)
Results filed as inconclusive are left out. Unmarked numbers belong to inactive results. Calls follow the shape of the full dose curve.

The compounds below were run against D(2) dopamine receptor (Homo sapiens) (UniProt P14416) (assay: Dopamine D2 receptor (DRD2) small molecule agonists, cell-based qHTS assay (AID 1963594; also: nearly all actives have a fitted effect of over 35% in size)). Details: HEK293-DRD2 cAMP HTRF, agonist mode, 30 min; series mostly up to 92.4 µM; activation: at the top concentration.
Chain of D(2) dopamine receptor (Homo sapiens) (P14416 whole entry, looked up): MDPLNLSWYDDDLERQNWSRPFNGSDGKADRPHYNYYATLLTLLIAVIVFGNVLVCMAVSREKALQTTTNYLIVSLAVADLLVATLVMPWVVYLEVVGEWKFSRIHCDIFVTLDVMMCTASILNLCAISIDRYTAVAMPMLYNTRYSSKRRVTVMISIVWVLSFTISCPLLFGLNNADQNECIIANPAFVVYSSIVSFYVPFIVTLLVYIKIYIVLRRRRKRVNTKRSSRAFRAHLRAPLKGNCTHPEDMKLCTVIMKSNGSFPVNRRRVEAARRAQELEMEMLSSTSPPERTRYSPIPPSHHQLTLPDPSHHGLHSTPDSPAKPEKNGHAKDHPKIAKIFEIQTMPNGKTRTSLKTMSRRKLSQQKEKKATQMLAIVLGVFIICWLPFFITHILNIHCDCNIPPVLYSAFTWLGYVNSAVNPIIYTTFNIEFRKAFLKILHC
Source text: National Center for Advancing Translational Sciences [NCATS]
Division of Preclinical Innovation [DPI]
U.S. Environmental Protection Agency [EPA]
National Institutes of Environmental Health Sciences [NIEHS]
National Toxicology Program [NTP]
U.S. Food and Drug Administration [FDA]
DRD2 is the D2 subtype of the dopamine receptor, which is coupled to Gi subtype of G protein-coupled receptor. This G protein-coupled receptor inhibits adenylyl cyclase activity. The DRD2-HEK293 cell line stably expressing D2 dopamine receptor can be used for screening agonists and antagonists of interactions between D2 and its ligands. The Hek293-DRD2 cAMP assay is based on HTRF technology. It measures changes of cAMP accumulation in response to Gi coupled GPCR activation or inhibition.
Tox21 Assay Protocol Summary:
DRD2-Hek293 cells were dispensed at 600 cells/3uL/well in 1536-well white plates using a Multidrop Dispenser. After the assay plates were incubated at a 37 C/5% CO2 incubator for 24 h, 1 uL of Ro20-1724 at final concentration of 0.1 mM was transferred to the assay plate by a Flying Reagent Dispenser. Following Ro20-1724 addition, 23 nL of compound dissolved in DMSO, positive controls or DMSO only was added to the assay plates via Wako pintool station. The assay plates were incubated at room temperature for 10 min. Next, 1 uL of NKH477 at 200nM was added into the plates. After the assay plates were incubated at room temperature for an additional 30 min, 2.5 ul/well of cAMP-d2 and 2.5 ul/well of anti-cAMP-cryptate were added respectively into the assay plates using a Flying Reagent Dispenser. The plates were incubated at room temperature for 1 h. The fluorescence intensity in the plates was measured at 340 nm excitation and 665 & 620 nm emission by an Envision plate reader.
% is scaled to controls: 0 for no effect and ±100 for the full control effect.

Structure (SMILES) | activation
CCN1CCN(C(=O)N[C@@H](C(=O)N[C@@H]2C(=O)N3C(C(=O)O)=C(CSc4nnnn4C)CS[C@H]23)c2ccc(O)cc2)C(=O)C1=O | -13.6% [at 42.5 µM]
O=c1[nH]c2ccccc2n1CCCN1CCN(C(c2ccccc2)c2ccccc2)CC1 | -15.5% [at 42.5 µM]
C/C=C1\[C@H]2C=C(C)C[C@]1(N)c1ccc(=O)[nH]c1C2 | 13.2% [at 42.5 µM]
C/C=C/C=C/CO | 0.162%
Cc1cccc(Nc2ccccc2)c1 | 2.63%
Fc1ccccc1 | 1.52%
Cc1ccc(NC(=O)c2ccc(CN3CCN(C)CC3)cc2)cc1Nc1nccc(-c2cccnc2)n1 | -18.9% [at 42.5 µM]
C=C(C)C(=O)OCCOC(=O)CC(C)=O | -2.3%
COC(=O)C1=C(C)NC(C)=C(C(=O)OCCCN2CCC(c3ccccc3)(c3ccccc3)CC2)C1c1cccc([N+](=O)[O-])c1 (stereo not given) | 0.702% [at 42.5 µM]
CC/C=C/CCCCCCCCCCOC(C)=O | 2.13%
O=C(O)Cc1ccc(OCCNC[C@H](O)c2ccccc2)cc1 | 9.46% [at 42.5 µM]
CCN(Cc1ccccc1)c1ccccc1 | -4.4%
C=C[C@](C)(O)CC[C@@H]1[C@@]2(C)CCCC(C)(C)[C@@H]2CC[C@@]1(C)O | -2.2%
COc1cc(C(C)=O)ccc1OCCCN1CCC(c2noc3cc(F)ccc23)CC1 | -8.83% [at 42.5 µM]
O=C1c2ccccc2C(=O)N1CCc1noc(-c2ccc(CN3CCCCCC3)s2)n1 | -7.17%
CCCCCCCC/C=C\CCCCCCCC(=O)OCCOC(=O)CCCCCCC/C=C\CCCCCCCC | -1.74%
CCCCCCCC/C=C/CCCCCCCC1=NCCN1CCO | -0.152%
Cc1nn(C)c(Oc2ccccc2)c1/C=N/OCc1ccc(C(=O)OC(C)(C)C)cc1 | -18.9%
c1ccc(Sc2ccccc2)cc1 | 5.24%
NC1(c2ccc(-c3nc4ccn5c(=O)[nH]nc5c4cc3-c3ccccc3)cc2)CCC1 | 2.76% [at 42.5 µM]

Structure (SMILES) | activation
Nc1nc2ccccc2n1Cc1ccc(F)cc1 | -1.53% [at 42.5 µM]
CC(C)=CCOc1ccc(/C=C/C(=O)c2ccc(OCC=C(C)C)cc2OCC(=O)O)cc1 | 1.71% [at 42.5 µM]
C=CC(=O)OCC(C)OCC(C)OCC(C)OC(=O)C=C (stereo not given) | -2.74%
Cc1ccc(S(=O)(=O)C(I)I)cc1 | 3.7%
O=C1c2ccccc2C(=O)c2c(Cl)cccc21 | -0.892% [at 42.5 µM]
COC(=O)CC(C)CCC=C(C)C (stereo not given) | 3.24%
CC(=O)OCC(=O)[C@@]12OC(C)(C)O[C@@H]1C[C@H]1[C@@H]3C[C@H](F)C4=CC(=O)C=C[C@]4(C)[C@@]3(F)[C@@H](O)C[C@@]12C | -19.3% [at 42.5 µM]
CCCCNc1ccc(C(=O)OCCN(CC)CC)cc1 | -7.46% [at 42.5 µM]
CC(CC(=O)Cl)CC(C)(C)C (stereo not given) | -0.143%
O=C(OCCc1ccccc1)c1ccccc1 | -0.685%
CCCCOC(=O)c1ccccc1 | 17.1%
Cc1ccc(C(C)C)cc2c(C)ccc1-2 | 6.34% [at 42.5 µM]
O=C(O)[C@H](O)c1ccccc1 | -0.405% [at 42.5 µM]
NNc1nc(-c2ccccc2)cs1 | 0.106%
CC(C)(C)C1=CC(=O)C=C(C(C)(C)C)C1=O | -0.251%
Nc1cccnc1N | 3.97%
c1ccc(-c2ccc(C(c3ccccc3)n3ccnc3)cc2)cc1 (stereo not given) | -9.45% [at 42.5 µM]
CC1(C)C(=O)N(Cl)C(=O)N1Br | 1.5%
Cc1nc(N)nc(N)c1-c1ccc(Cl)c(Cl)c1 | 1.66% [at 42.5 µM]
CC1CCCNC1 (stereo not given) | -2.58%
